In the library only some 0.99% were active in any assay of this set; here they are far more common.
Cardiac RTF inh – cardiac RTF calcium desensitization; P19429+P45379; IANBD-labeled cardiac RTF, Ca2+ fluorescence; inhibition, % at 7.15 µM; hit rate 0.12% among 340,000; AID 493244;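 active = inhibition above the mean inhibition of all tested compounds plus 3 SD, cut at about 17% in these data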;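 note: assay run at fixed EC70 calcium of 1.6 mM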
LANA-H2A inh – blocks KSHV LANA binding to histone H2A/H2B | Q9QR71 | cell-free LANA-H2A/H2B peptide, fluorescence polarization | inhibition, % (test concentration not listed) | hit rate 0.6% among 320,000 | AID 2629; in the data active = inhibition mostly above about 10%, no sharp cut-off; inactive = mostly below about 6.7%
Target sequence (Q9QR71 whole entry, looked up): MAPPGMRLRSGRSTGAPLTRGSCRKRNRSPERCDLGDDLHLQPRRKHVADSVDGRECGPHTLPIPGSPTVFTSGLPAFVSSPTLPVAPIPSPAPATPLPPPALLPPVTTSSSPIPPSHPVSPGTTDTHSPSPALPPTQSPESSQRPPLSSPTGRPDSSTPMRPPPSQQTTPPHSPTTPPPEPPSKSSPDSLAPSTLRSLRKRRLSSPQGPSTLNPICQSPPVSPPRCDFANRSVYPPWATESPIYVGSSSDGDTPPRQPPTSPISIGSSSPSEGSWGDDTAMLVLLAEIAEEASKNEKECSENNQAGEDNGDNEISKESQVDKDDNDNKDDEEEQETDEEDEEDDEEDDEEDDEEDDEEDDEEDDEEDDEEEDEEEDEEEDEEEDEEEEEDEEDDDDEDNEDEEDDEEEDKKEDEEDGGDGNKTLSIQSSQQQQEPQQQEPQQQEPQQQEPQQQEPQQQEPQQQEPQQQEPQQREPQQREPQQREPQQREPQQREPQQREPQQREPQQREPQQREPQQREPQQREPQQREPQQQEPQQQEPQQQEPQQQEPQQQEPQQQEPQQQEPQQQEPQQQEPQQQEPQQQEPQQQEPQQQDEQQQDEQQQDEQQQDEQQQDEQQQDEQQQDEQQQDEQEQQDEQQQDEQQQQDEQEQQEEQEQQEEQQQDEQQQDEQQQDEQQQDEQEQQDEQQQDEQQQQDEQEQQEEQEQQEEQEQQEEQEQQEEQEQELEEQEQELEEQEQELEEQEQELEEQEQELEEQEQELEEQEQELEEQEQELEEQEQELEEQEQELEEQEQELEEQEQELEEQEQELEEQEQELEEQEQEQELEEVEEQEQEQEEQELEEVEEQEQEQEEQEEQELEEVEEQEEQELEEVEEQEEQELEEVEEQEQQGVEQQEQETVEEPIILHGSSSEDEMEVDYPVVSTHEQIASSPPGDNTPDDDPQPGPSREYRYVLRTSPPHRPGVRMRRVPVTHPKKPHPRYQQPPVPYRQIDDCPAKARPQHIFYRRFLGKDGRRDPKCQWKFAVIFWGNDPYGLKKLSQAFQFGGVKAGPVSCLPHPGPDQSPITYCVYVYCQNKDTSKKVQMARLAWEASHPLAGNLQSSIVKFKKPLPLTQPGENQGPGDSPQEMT
cardiac RTF act – increases calcium sensitivity of human cardiac regulated thin filaments; IANBD-labeled TnC RTF fluorescence at EC20 calcium; 0% EC20 calcium, 100% full calcium; activation, % at 7.2 µM; hit rate 0.24% among 340,000;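 active = activation above the mean over all tested compounds plus 3 SD, cut at about 30% in these data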;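 note: rise in fluorescence read as greater calcium sensitivity of cardiac thin filaments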
Keap1-Nrf2 PPI – inhibitors of human Keap1-Nrf2 protein-protein interaction; inhibition, % at 9.4 µM; hit rate 0.15% among 340,000; AID 504523; Q14145; Keap1 Kelch-Nrf2 peptide fluorescence polarization, 1536-well; in the data active = inhibition above about 12%;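 note: human Keap1 Kelch domain with fluorescein labeled Nrf2 9mer peptide probe; 0% = neutral control wells and 100% = peptide positive control; higher means more block of Keap1 binding to Nrf2 peptide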
C-LANA FP – KSHV C-LANA DNA binding inhibition. inhibition, % at 9 µM. MBP-C-LANA/FAM-LBS DNA binding, fluorescence polarization. AID 504423. hit rate 0.078% among 340,000;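 active = highest replicate inhibition at or above 60% at 9 µM, even if other replicates fall short; inactive = all replicates below 60% inhibition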;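 note: 0% = neutral control wells and 100% = 4 µM acridine orange control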
* = called active by the depositor; i = inactive; · = no result shown; + = active, no number; ! = repeats disagree.

SMILES	Cardiac RTF inh	LANA-H2A inh	cardiac RTF act	Keap1-Nrf2 PPI	C-LANA FP
Cc1cc(/C=C2\SC(=S)N(C)C2=O)c(C)n1-c1ccc(O)cc1	-36	3	14	-2	1
CCCCOn1c(C)c(C(C)=O)c2c3no[n+]([O-])c3ccc21	-10	13*	1	-10	-1
Cc1cc(C)c2cc(CN(Cc3ccco3)C(=S)NCC3CCCO3)c(=O)[nH]c2c1 (stereo unspecified)	3	20*	8	-10	-2
OC(CNCc1ccccc1)(c1ccccc1)c1ccccc1	-3	-5	-2	1	-2
CCCN1C(=O)/C(=C\C=C2/Sc3ccccc3N2CCO)SC1=S	-7	-1	-1	-2	-1
O=C1CCNc2ccc(-c3ccccc3)cc21	-71	5	64*	24*	84*
O=C(Nc1ccc2oc(-c3ccccc3)nc2c1)c1ccco1	-12	3	-1	-4	0
S=c1c2c(nc3nc[nH]n13)CCC2	-12	2	2	-2	63*
CC[C@]12CCCN3CCc4c(n(c5ccccc45)C(=O)C1)C32 (stereo partly specified)	·	-2	·	·	·
Cc1ccc(OC(F)F)c(NC(=O)Nc2ccc3c(c2)OCO3)c1	3	-6	0	3	0
COc1ccc(S(=O)(=O)N2CCC(C(=O)NCCC(=O)NCc3ccccc3OC)CC2)cc1	-9	14*	-2	2	-1
N#CC(C#N)=C1C=C2C=C(N3CCCCCC3)CCC2CC1 (stereo unspecified)	i	·	+	-260	-14
O=C(CSc1nc2c(cnn2-c2ccccc2)c(=O)[nH]1)NCC1CCCO1 (stereo unspecified)	0	·	-4	-1	0
Cc1cc([N+](=O)[O-])ccc1NC(=O)c1cncc(Br)c1	-11	-2	1	1	0
CC(Sc1ccsc1[N+](=O)[O-])C(=O)NCc1ccccc1 (stereo unspecified)	·	22*	·	·	·
CCN1C(=O)/C(=C/C=C2/CCCN2C)OC1=S	-38	2	32*	-17	-2
C=C(C)Cn1c(CNC(C)=O)nc2ccccc21	-8	·	4	-3	0
COCC(C)NC(=O)c1cc(-c2ccccc2OC)on1 (stereo unspecified)	-7	21*	2	5	2
CCCCCCCc1c(O)nc(SCC(=O)O)[nH]c1=O	-15	48*	-2	4	2
CC(=O)Oc1ccc(N2C(=O)C3C(C2=O)C(C(=O)c2ccc(Cl)cc2)N2CCCC32)cc1 (stereo unspecified)	-39	-1	45*	-8	9
COc1ccc(-c2nnc3ccc(SCC(=O)Nc4nc5ccc(C)cc5s4)nn23)cc1OC	-4	2	4	-7	0
Cc1ccc(/C=N/NC(=O)c2ccc3nc[nH]c3c2)o1	-18	0	6	-3	3
O=C(NCC1COc2ccccc2O1)c1cccc(S(=O)(=O)N2CCOCC2)c1 (stereo unspecified)	-2	26*	-5	3	2
Cc1cc(/C=C2\SC(=S)N(C)C2=O)c(C)n1-c1ccccc1O	-44	2	44*	-12	5
CCOc1ccc(C2C(C(=O)c3cccs3)=C(O)C(=O)N2Cc2cccnc2)cc1OC (stereo unspecified)	-10	3	5	-6	0
SMILES	Cardiac RTF inh	LANA-H2A inh	cardiac RTF act	Keap1-Nrf2 PPI	C-LANA FP
CC(Sc1ccc(S(=O)(=O)N2CCN(C)CC2)cn1)C(=O)Nc1cccc(Cl)c1Cl (stereo unspecified)	1	·	2	-1	-1
Cn1cccc1/C=C1/SC(=S)N(CC(=O)O)C1=O	-27	-11	20	-61	-20
CC(=O)N1CCN(C(=O)c2c(-c3ccccc3)noc2C)CC1	-3	22*	-6	-2	0
Cc1cc(N2CCCC2)ccc1/C=C1\NC(=S)N(C)C1=O	-119	-9	53*	-22	-16
Fc1ccc(N/N=C2/CC(c3ccccc3)Oc3ccccc32)c(F)c1 (stereo unspecified)	-5	-1	5	-2	1
CCOC(=O)c1c(NC(=O)CSc2nnc(-c3ccccc3)n2CC)sc(C(C)=O)c1C	3	23*	-2	-1	0
Cc1ccc(C)c(-n2c(SCC(=O)NC(C(=O)O)C(C)C)nnc2-c2cccc(Cl)c2)c1 (stereo unspecified)	-13	-3	-1	-5	0
CN1CCS/C1=C\C=C1/SC(=S)N(CC(=O)O)C1=O	-315	·	268*	-424	-95
CCOCCn1c(CN2CCCC(C)C2)nc2c1c(=O)n(C)c(=O)n2C (stereo unspecified)	-9	1	-1	2	0
CC(=O)Nc1ccc(S(=O)(=O)NCCC(=O)OCc2nc(N)nc(Nc3ccccc3C)n2)cc1	3	157*	-1	2	-2
Cc1noc(C)c1NC(=O)Nc1ccc2c(c1)C(=O)N([C@H](C)CO)C[C@H](C)[C@@H](CN(C)S(C)(=O)=O)O2	0	7	-8	-5	-1
CC(c1ccccc1)n1cnc2ccccc2c1=O (stereo unspecified)	-6	5	-3	-2	3
CCOC(=O)C1CCCN(CC(=O)Nc2c(C(=O)OC)[nH]c3ccc(Cl)cc23)C1 (stereo unspecified)	-1	-1	1	-7	0
C[C@@H]1CN([C@H](C)CO)C(=O)c2cc(NC(=O)Nc3ccc(C(F)(F)F)cc3)ccc2O[C@H]1CN(C)S(=O)(=O)c1ccc(Cl)cc1	4	+	2	-6	-4
CCOC(=O)C1=C(CSc2nc3c(cc2C#N)CN(C)CC3)OC(N)=C(C#N)C1c1ccc(Cl)cc1 (stereo unspecified)	-13	9	5	-6	3
CCN(Cc1nc2cc(Cl)ccc2c(=O)[nH]1)C(=O)c1cccc(NC(=O)c2cccs2)c1	-7	6	-2	-2	0
O=C(CNC(=O)c1ccccc1F)NCCN1C(=O)S/C(=C\c2ccc3c(c2)OCO3)C1=O	1	28*	10	-1	-1
N#Cc1cc2c([nH]c1=O)CCCC2	2	9.1*	0	-2	-2
CC(=O)c1ccc(NS(=O)(=O)c2c(C)cc(C)cc2C)cc1	-2	19*	6	-4	-3
CN(C)CCCNc1ncnc2c1cnn2-c1ccccc1	-6	14*	-2	3	0
Cc1noc(C)c1NC(=O)Nc1ccc2c(c1)C(=O)N([C@H](C)CO)C[C@H](C)[C@H](CN(C)C)O2	-4	46*	-2	3	4
O=C(NNC(=O)c1n[nH]c(=O)c2ccccc12)c1ccc(Br)cc1	5	1	-1	-4	0
COc1ccc(CCNC(=O)c2c(N)no[n+]2[O-])cc1OC	-2	6	6	0	80*
Cc1ccc(S(=O)(=O)/N=C(/NNC(=O)c2cccc(Cl)c2)c2ccccc2)cc1	-9	-4	-6	-3	-1
Cc1cc(C)c2nc(N3CCCC(C(=O)NCCN4CCOCC4)C3)sc2c1 (stereo unspecified)	-7	-5	6	-11	1
N/C(=N\OC(=O)CC1CCCCC1)c1ccc(Cl)cc1	-3	-1	-4	4	0

From PubChem
